# MCF10A rerep = DNA re-replication induction in MCF 10a cells. MCF 10A DNA re-replication, Hoechst nuclear intensity, 48 h. Potency, µM (top dose mostly 46.1 µM), without a hit: at the highest dose activity, positive = re-replication, most hits filed as activators. 2.9% of 350,000 active. AID 624296; also: % of control where 0% means no effect; nearly all actives have a fitted effect of over 50% in size
# a7 integrin act = activates integrin-mediated alleviation for muscular dystrophy; alpha7betagal myoblasts, beta-gal FDG fluorescence, 48 h; Potency, µM (doses to about 38.3 µM), without a hit: top-dose activation, hits mostly activators; 0.064% of 350,000 active;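 also: 100% = response of the positive control SU9516; nearly all actives have a fitted effect of over 60% in size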
#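 alpha7betagal+/- myoblasts (passage 13, 250/well) treated 48 h at 37C with compounds at 1:260 dilution of DMSO stock. Lysed, then beta-galactosidase activity read as FDG fluorescence (ex 480/em 540) after 30 min, with pre-read for autofluorescence.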
# Mito fusion act = mitochondrial division inhibition or fusion activation | S. cerevisiae fusion-defective mutant growth rescue, CellTiterGlo 48 h | Potency, µM (titrated, usually from 46.1 µM), for the others: at the highest dose growth rescue (activation), actives largely listed as activators | 0.23% of 320,000 active; also: % of control where 0% means no effect; nearly all actives have a fitted effect of over 45% in size
#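 Compounds are tested for their ability to restore growth of mitochondrial fusion-defective yeast strains at non-permissive 37C in YPEG medium over 48 hours. Viability is quantified by luciferase luminescence.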
# SW480 rerep = DNA re-replication induction in SW480 cells; SW480 DNA re-replication, Hoechst DNA content imaging, 48 h; Potency, µM (top dose mostly 46.1 µM), without a hit: at the top dose re-replication activation, actives largely listed as activators; 1.8% of 340,000 active; AID 624297; also: % of control where 0% means no effect; nearly all actives have a fitted effect of over 55% in size
#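 Treated cells incubate 48 hr (37 C, 5% CO2), are stained 40 min with Hoechst, and nuclear fluorescence is enumerated; a rise in nuclei with high DNA signal marks re-replication.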
# AT treatment = potential ataxia-telangiectasia treatments restoring KAP-1 phosphorylation; F2112 A-T fibroblasts, KAP-1 phosphorylation AlphaLISA; neocarzinostatin DNA damage 30 min before lysis; Potency, µM (highest dose often 57.5 µM), without a hit: at the top dose activation, hits mostly activators; 0.19% of 320,000 active; also: % of control where 0% means no effect; nearly all actives have a fitted effect of over 45% in size
#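 ATM-like activity read as KAP-1 phosphorylation via AlphaLISA donor/acceptor antibody pairs after lysis and 6 hr at 25C. Cells were ATM-null patient fibroblasts (F2112, hTERT), dosed 60 min, then exposed to the DSB inducer NCS for 30 min.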
# Starred values were filed as active, the others as inactive; ? = inconclusive; / = not tested or not shown; ! = not active in a repeat; [ ] = remark or other dose. An excerpt weighted towards active compounds, which were near 4.2% of everything screened. Calls follow the shape of the dose curve; as a rule, active = well fitted activation curve with a large enough effect; inconclusive = small, poorly fitted or top-dose-only effect; inactive = no such curve, though single readings can be large or run the other way. Potency is read from the fitted curve at half-maximal effect.
SMILES,MCF10A rerep,a7 integrin act,Mito fusion act,SW480 rerep,AT treatment
COc1ccc(C2CC(c3ccc(OC)cc3O)=NN2C(=O)c2ccccc2)cc1 (stereo not drawn),?,-30.7%,8.0%,2.7%,-4.5%
COc1ccccc1CNCC(=O)Nc1cc(S(=O)(=O)N2CCOCC2)ccc1Cl,16.0%,-29.0%,-2.9%,2.4%,4.5%
COc1ccccc1/C=N/NC(=O)CSc1ccc2ccccc2n1,16.4µM*,-3.3%,-7.5%,?,15.9%
CC1CN(C(=O)c2ccc(Cl)c(S(=O)(=O)NCc3ccco3)c2)CC(C)O1 (stereo not drawn),-2.6%,-0.8%,-3.5%,-8.9%,-8.1%
CCn1cc(/C=C(\NC(=O)c2ccccc2)C(=O)N2CCOCC2)c2ccccc21,2.4%,-7.0%,5.0%,-9.3%,5.6%
O=C(NCCCn1ccnc1)c1cc2nc(-c3ccc(Br)cc3)cc(C(F)(F)F)n2n1,14.6µM*,-33.7%,2.3%,?,-1.6%
COc1cc(OC)cc(C(=O)N/N=C\c2ccoc2)c1,23.1µM*,-2.6%,-0.6%,5.8µM*,8.7%
CC1(C)Cc2c(c(N3CCOCC3)nc3snc(NC(=O)c4ccccc4)c23)CO1,0.5%,-31.7%,-1.4%,-0.2%,/
COc1ccc(C2C3=C(COC3=O)Oc3cc4c(cc32)OCO4)cc1OC (stereo not drawn),2.31µM*,-5.5%,/,5.8µM*,/
CN(C)CC(CCC(CN(C)C)C(O)(c1ccccc1)c1ccccc1)C(O)(c1ccccc1)c1ccccc1 (stereo not drawn),20.6µM*,-72.6%,-30.1%,?,4.2%
CC(=O)NCCNS(=O)(=O)c1ccc(C)c([N+](=O)[O-])c1,0.6%,5.4%,-2.5%,1.5%,-0.2%
O=C(Nc1ccc(Cl)cc1)Nc1nc(-c2ccccc2O)cs1,20.0%,-38.8%,8.0%,16.5%,39.8µM*
CC1CCN(c2nnc(-c3ccccc3)c3ccccc23)CC1,11.2µM*,-35.9%,-4.3%,0.9%,8.2%
C#CCCOC(=O)N1C2=NC(C(=O)OC)=C(C(=O)OC)[C@@H]3N(CC=C)c4ccccc4[C@]23C[C@H]1C(=O)OC,6.6%,-6.0%,-5.8%,-2.7%,22.6%
O=C1NC(=Nc2ccc(O)cc2)S/C1=C/c1ccco1,4.61µM*,-2.2%,-1.7%,2.91µM*,-0.8%
O=C(Nc1cccnc1)c1ccco1,25.1%,-23.1%,-0.6%,2.0%,/
O=C1c2ccccc2NC(c2ccc(-c3ccccc3F)o2)N1O (stereo not drawn),-4.7%,/,5.4%,-39.6%[9.22 µM],6.8%
CC(C)C(=O)NCCCc1ccccc1,-3.6%,16.9%,0.2%,-6.0%,-0.9%
ClC(Cl)(Cl)c1nc2ccccc2n2nncc12,?,-58.0%,12.6µM*,13µM*,4.9%
Cc1cc(NC(=O)CNCC(c2ccccc2)N(C)C)c([N+](=O)[O-])cc1C (stereo not drawn),-0.1%,20.3%,-9.9%,3.6%,-7.0%
CC12C=CC3(O1)C(C(=O)N1CCCOC13)C2C(=O)O (stereo not drawn),-4.8%,-7.5%,5.8%,-1.7%,9.6%
Cc1cc(NC(=O)CSCC(=O)Nc2nc3c(C)cccc3s2)no1,?,22.2%,-3.2%,17.1%,7.1%
CNC(=O)c1ccc(-c2sc3nc(N4CCOCC4)c4c(c3c2N)CCCC4)o1,?,5.9%,6.3%,7.31µM*,?
Cc1noc(C)c1CSCC(=O)Nc1nc2ccc(S(C)(=O)=O)cc2s1,16.0%,8.7%,-2.7%,-84.8%,-1.3%
COCCNc1oc(-c2ccccc2Cl)nc1S(=O)(=O)c1ccc(C)cc1,5.2%,?,/,-2.6%,10.6%
SMILES,MCF10A rerep,a7 integrin act,Mito fusion act,SW480 rerep,AT treatment
Cc1ccc(CC(=O)CCc2ccccc2)cc1,-2.7%,-8.4%,-1.6%,-2.0%,25.0%
COc1ccc(/C=C2\SC(=S)N(CCC(=O)NCCCn3ccnc3)C2=O)cc1,0.8%,-30.9%,19.9%,-23.0%,-8.8%
OCc1ccc(-c2nn(Cc3ccccc3)c3ccccc23)o1,-5.6%,/,20.6µM*!,-3.9%,19.4%
CN1C[C@@H]2C(c3ccccc3)C3(c4ccc(C#N)cc4)CC2(C3)[C@H]1c1ccccc1 (stereo partly drawn),5.17µM*,25.2%,-31.6%,-18.3%,-6.5%
O=S(=O)(Nc1ccccn1)c1ccc(C(F)(F)F)cc1Cl,?,3.8%,2.2%,20.6µM*,-2.6%
Cc1cccc(Cc2cnc(NC(=O)c3ccc(C)o3)s2)c1,2.59µM*,-6.4%,?,5.7%,/
Cc1ccc(C2=N/C(=C\c3ccc(F)cc3)C(=O)N2)cc1,?,3.4%,3.7%,14.6µM*,5.8%
Cc1ccc2nc(N3CCN(C(=O)c4ccccc4F)CC3)c(C#N)cc2c1,11.6µM*,-14.4%,/,26.5%,/
COc1ccc(C2=NOC(C(=O)NCc3ccc(F)cc3)C2)cc1OC (stereo not drawn),1.64µM*,-22.1%,-1.2%,2.06µM*,-4.0%
COc1ccc(NC(=O)CNCc2cccs2)c(OC)c1,/,4.3%,/,/,/
CCCc1nn2c(=O)cc(COc3ccc(NC(=O)c4ccco4)cc3)nc2s1,4.2%,-16.3%,1.4%,19.6%,0.2%
CCn1c(C)cc(C(=O)CSc2nnc(-c3ccco3)o2)c1C,20.8%,-13.8%,-0.5%,6.51µM*,1.0%
S=c1[nH]nc(-c2cc(-c3ccccc3)n[nH]2)n1/N=C/c1ccc(Cl)cc1,?,26.4%,2.0%,-1.6%,-8.2%
O=C(/C=C/c1ccc(F)cc1)Nc1nc2ccccc2[nH]1,4.1%,/,-2.4%,-2.2%,-3.2%
COc1ccccc1CNC(=O)c1ccc2nc3[nH]c4ccccc4c3nc2c1,18.4µM*,-35.5%,-4.5%,?,1.1%
COc1ccc(/C=N/NC(=O)c2cccc(NC(=O)c3ccccc3Cl)c2)cc1OC,?,-20.0%,-15.6%,-35.5%,-2.3%
COc1ccc(C2c3ccc(O)cc3Oc3ncn(CC(C)C)c(=N)c32)cc1 (stereo not drawn),16.5%,-23.1%,-6.6%,18.8%,2.82µM*
CC1(C)Cc2c(sc(NC(=O)c3ccc(C(=O)c4ccccc4)cc3)c2C(N)=O)C(C)(C)N1,23.1µM*,-56.0%,-7.6%,20.6µM*,36.3%
COc1ccc(S(=O)(=O)N2CCCCCC2)cc1C(=O)N(C)Cc1ccc(Cl)cc1Cl,2.06µM*,-43.3%,?,-23.6%,0.6%
CC(=O)N/C(=C\c1ccccc1)C(=O)OCc1cc(C)ccc1C,2.5%,-6.5%,-7.4%,-4.6%,7.8%
COc1ccccc1C1c2ccc3ccccc3c2Oc2ncn(CCN(C)C)c(=N)c21 (stereo not drawn),9.2µM*,-59.0%,-4.7%,?,-1.8%
Nc1nc(-c2ccccc2)nc2nonc12,/,6.7%,/,/,/
CCCCn1c(-c2ccc(Cl)c(Cl)c2)nc2cc3[nH]c(=O)c(C(C)C)nc3cc21,14.6µM*,-3.6%,0.8%,19.1%,-7.2%
CCOc1ncccc1C(=O)OCc1ccc(C(=O)OC)cc1,2.6%,-10.2%,3.7%,7.31µM*,4.0%

# High-throughput results deposited in PubChem BioAssay by National Center for Advancing Translational Sciences (NCATS).
